# Most compounds without a hit are left out; they make up all but 4.5% or so of the library.
# Jurkat NFkB inh = inhibitors of the PMA/ionomycin-induced NF-kB reporter in Jurkat cells; inhibition, % at 4 µM; actives 0.53% (n = 330,000); PMA/ionomycin-induced NF-kB luciferase reporter, luminescence; in the data active = inhibition above about 50%
# CSC inhib = cancer stem cell inhibition; cancer stem cell-like cells viability, luminescence; inhibition, % at 7.5 µM; actives 1.1% (n = 300,000); in the data active = inhibition above about 75%; inconclusive = no clear call, values can overlap the other calls; tested in HMLE shEcad cells
# Gli-Sufu block = blocks Gli-Sufu signaling in a luciferase reporter; Sufu-KO-LIGHT fibroblasts, Gli luciferase reporter luminescence; inhibition, % at 5 µM; actives 0.74% (n = 340,000); AID 588413;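 active = inhibition above about 55%, limit read from the data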
# Mdm2 MdmX PPI = inhibitors of human Mdm2/MdmX interaction; O15151+Q00987; SaOS-2 split-luciferase Mdm2/MdmX complementation, luminescence; inhibition, % at 8 µM; actives 3% (n = 330,000);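 active = inhibition of at least 50% at 8 µM in the primary screen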
# 697 NFkB inh = lowers PMA/ionomycin-induced NF-kB signal in 697 B cells | 697 B-cell NF-kB luciferase reporter, 16 h | inhibition, % at 4 µM | actives 0.33% (n = 330,000) | AID 435022; in the data active = inhibition above about 35%
# aSyn 5UTR inh = MLPCN primary screen, SNCA 5' untranslated region; alpha-synuclein 5'UTR reporter, inhibitor activity; inhibition, % (tested at 7.5 µM); actives 0.82% (n = 300,000); AID 1813; in the data active = inhibition above about 60%; inconclusive = no clear call, values can overlap the other calls;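 also: H4 neuroglioblastoma cells stably carrying SNCA 5'UTR luciferase fusion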
# Mdm2 MdmX conf = confirmation of human Mdm2/MdmX interaction inhibitors; shares compounds with Mdm2 MdmX PPI; Mdm2-MdmX binding, luminescent assay; inhibition, % at 8 µM; actives 55% (n = 10,000); in the data active = inhibition above about 40%
# FLuc counter = counter-screen for Mdm2/MdmX inhibitors: full-length luciferase. shares compounds with Mdm2 MdmX PPI. SaOS-2 full-length luciferase counterscreen, luminescence. actives 77% (n = 6,200). inhibition, % at 8 µM;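 active = mean inhibition at 8 µM reaching about 37%, which flags the compound as non-specific, limit read from the data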;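 also: p53-null SaOS-2 cells with luciferase driven by a doxycycline-inducible promoter; compound on cells about two nights before reading with doxycycline added after day one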
# Hits are given with their value; i = inactive; ? = inconclusive; nt = no result shown.
SMILES,Jurkat NFkB inh,CSC inhib,Gli-Sufu block,Mdm2 MdmX PPI,697 NFkB inh,aSyn 5UTR inh,Mdm2 MdmX conf,others
CCc1nc(SCc2ccc(C(=O)OC)o2)c2c(=O)n(C)c(=O)n(C)c2n1,i,i,i,i,i,i,nt,
O=C(Nc1ccc(F)cc1)Nc1nnc(Cc2ccccc2F)s1,i,nt,i,i,i,i,nt,
CCOC(=O)C1=C(c2ccccc2)NC(=O)NC1c1ccc(O)c(OCC)c1 (centres undefined),i,i,i,i,i,i,nt,
C[C@H](NC(=O)c1nc[nH]c1C(=O)N[C@@H](Cc1ccccc1)C(=O)OC(C)(C)C)c1ccccc1,i,i,i,50,i,i,i,
Cc1c(Cl)cccc1NC(=S)NNc1ncc(C(F)(F)F)cc1Cl,i,i,i,64,i,i,72,FLuc counter=42
CCNC(=O)c1ccccc1SCc1ccccc1,i,i,i,i,i,i,nt,
COc1ccc(C2CC(c3cccc(Br)c3)=NN2c2ccc(S(N)(=O)=O)cc2)cc1 (centres undefined),nt,nt,i,57,i,nt,i,
CC[C@@H](C)[C@@H](C(=O)N1CCN(C(=O)OC(C)(C)C)CC1)n1cc(CCCN=C(NC(=O)OC(C)(C)C)NC(=O)OC(C)(C)C)nn1,i,i,i,i,i,i,nt,
CCNc1nc(NC(C)(C)C)nc(N2CCCCC2)n1,i,i,i,51,i,i,i,
COc1ccc(C(=O)NCCSc2ccccc2)cc1OC,i,i,i,i,i,i,nt,
CCOC(=O)c1c2c(n(-c3ccc(OC)cc3)c1C)C(=O)C(=O)c1ccccc1-2,nt,nt,i,nt,nt,nt,nt,
CCN1CCN(Cc2ccc(NC(=O)c3cc(NC(=O)c4cc(-c5ccc(OC)cc5)n[nH]4)cc(OC)c3)cc2C(F)(F)F)CC1,i,?,i,94.7,i,106.2,i,
Cc1cc2nc(/N=C(\N)NC(=O)N3c4ccccc4Sc4ccccc43)nc(C)c2cc1C,nt,i,i,nt,nt,nt,nt,
CCOC(=O)c1ccc(NC(=O)c2nc[nH]c2C(=O)NCCNC(=O)c2[nH]cnc2C(=O)Nc2ccc(C(=O)OCC)cc2)cc1,i,122.0,i,100.5,i,nt,41.0,FLuc counter=81.5
CCCNC(=O)COC(=O)c1ccccc1C(=O)c1ccc(Cl)c([N+](=O)[O-])c1,i,i,i,98,i,i,88,FLuc counter=52
O=C(Cn1cnnn1)NCc1ccccc1,i,i,i,i,i,i,nt,
CC(=O)c1ccc(N2CCN(C(=O)c3ccc(NC4=NC5CS(=O)(=O)CC5S4)cc3)CC2)cc1 (centres undefined),i,nt,i,i,i,i,nt,
Cc1cc(C(=O)N/N=C\c2cc(C(C)(C)C)ccc2O)n[nH]1,i,i,i,65,i,75,60,FLuc counter=41
Cc1ccccc1/C=N/Nc1nc2ccccc2[nH]1,i,i,i,i,i,i,nt,
COc1cc(/C=C(/C#N)c2nc3ccccc3[nH]2)ccc1Oc1ncccc1[N+](=O)[O-],i,i,i,68,i,i,i,
COc1ccc(-n2cc(-c3ccccc3)c3c(N4CC(C)OC(C)C4)ncnc32)cc1 (centres undefined),i,i,i,64,i,i,50,FLuc counter=84
CC(=O)Nc1ccc(NC2=Nc3ccccc3N3C2=Nc2c(c(C)nn2-c2ccccc2)C3c2ccccc2)cc1 (centres undefined),i,i,60,84,i,i,90,FLuc counter=i
COC(=O)C1=C(C(=O)OC)[C@@H]2N(C)c3ccccc3[C@@]23C[C@@H](C(=O)OC)N(C(=O)c2ccc(Br)cc2)C3=N1,i,i,i,68.1,i,i,i,
CCCCCCOc1ccc(/C(N)=N/O)cc1,i,i,i,i,i,i,nt,
O=C(NCc1ccc(N2CCCC2=O)cc1)Nc1ccccc1,i,i,i,i,i,i,nt,
COC(=O)c1c(NC(=O)/C=C/C(=O)O)sc(C)c1-c1ccc(C)c(C)c1,i,i,i,53,i,i,i,
Cc1cc(Br)cc(/C=N/NC(=O)c2ccc3c(c2)OCO3)c1O,i,84.2,i,67.9,i,i,67.5,FLuc counter=i
CCC(=O)N/N=C/c1ccc(-c2ccc([N+](=O)[O-])cc2)o1,i,i,i,i,i,i,nt,
Cc1cc(NC(=O)Cn2nc([N+](=O)[O-])c(Br)c2C)no1,i,i,i,i,i,i,nt,
Cc1snc(SCc2ccc(Cl)cc2)c1C#N,i,i,i,i,i,i,nt,

# Bioassay records deposited in PubChem BioAssay by several laboratories.
